Screens (PubChem BioAssay)
Only some compounds are listed: those with a hit (about 12% of all), similar ones and a draw of the others.
Lassa entry inh: inhibitors of Lassa virus binding or cell entry | Potency, µM (highest dose often 37.9 µM), hits mostly inhibitors | AID 540256 | 1.2% of 300,000 active | Lassa virus pseudotype entry inhibition, cell reporter; calls by dose curve; tested in HEK293 cells; further: nearly all actives have a fitted effect of over 50% in size
Marburg entry inh: blocks Marburg virus binding to or entry into cells. Potency, µM (highest dose often 37.8 µM), most hits filed as inhibitors. AID 540276. 1.8% of 300,000 active. Marburg virus pseudotyped entry inhibition, cell reporter; calls by dose curve; tested in HEK293 cells
Cycloheximide cs: counter-screen hit for Shiga toxin inhibitors, cycloheximide | cell reporter, cycloheximide protein synthesis inhibition counterscreen | max response, % | 12% of 300,000 active; in the data active means max response mostly above about 13%, no sharp cut-off; inactive means mostly below about 14%; further: read at 38.3 µM for the half of the compounds with a filed dose
Shiga inhibitor: blocks Shiga toxin action in Vero cells; inhibition, % at 38.7 µM; Vero cells, Shiga toxin protein synthesis inhibition reporter; 9.2% of 290,000 active; in the data active means inhibition mostly above about 28%, no sharp cut-off; inactive means mostly below about 43%
A number is an active result; 0 = inactive; ? = inconclusive; - = no result given; ! = repeats disagree.

SMILES	Lassa entry inh	Marburg entry inh	Cycloheximide cs	Shiga inhibitor
CSCCC1COC(c2cccs2)=N1 (centres undefined)	0	0	38.8	65.4
Brc1ccc2[nH]c3c(c2c1)CCC3	8.9µM	?	0	0
O=C(/C=C/c1ccccc1)NC(=S)NNC(=O)c1ccco1	0	0	20	65
Fc1cccc(F)c1-n1c(CN2CCCCC2)csc1=S	0	6.3µM	0	0
O=C(Nc1ccc2c(c1)OCO2)Nc1ccc(Cl)cc1Cl	?	0	28	64
COCCn1c(C)cc(C(=O)CSc2ccc3ccccc3n2)c1C	0	0	39	50
CCOC(=O)c1c(C)n(C)c2cc(CN(C)C)c(O)c(S(=O)(=O)c3ccccc3)c12	0	0	23	0
Cc1nc2ccc(S(=O)(=O)CCC(=O)Nc3ccc(C)c(C)c3)cc2s1	0	-	-	-
CC1=NN(c2nc(-c3ccc(C#N)cc3)cs2)C(=O)C1	0	0	0	53
CCOC(=O)c1c(C)[nH]c(-c2csc(N)n2)c1C	?	?	0	0
Cc1ccc(S(=O)(=O)N2CCOCC2)cc1NC(=O)CSc1nnnn1C	0	0	0	0
CC(C)n1cc(CN2CCC(Oc3ccc(C(=O)N4CCCC4)cc3)CC2)cn1	?	0	0	0
Cc1ccc2nc3c(nc2c1)-c1ccccc1C3=O	?	0	20	32
Cc1cc(NC(=O)c2cc(C3CC3)on2)no1	-	-	40	73
COc1cccc(/C=N/n2c(-c3cc(C)[nH]n3)n[nH]c2=S)c1O	?	0	0	0
Cc1cn(CCC(=O)Nc2ccccc2N2CCOCC2)c2ccccc12	?	?	50	75
Cc1ccc(SCCN2CCC(C(C)(C)C)CCC2=O)cc1 (centres undefined)	-	-	25.4	42.1
Fc1ccc(-c2nc(-c3cnccn3)no2)c(Cl)c1	0	0	40	83
O=C(NCc1cccc(F)c1)c1ccc2nc(CCc3ccccc3)oc2c1	0	-	-	-
O=C(NCCc1ccc(Cl)cc1)c1n[nH]c2ccccc12	?	0	0	40
Nc1ccc(N=Nc2ccccc2)c(N)n1	?	0	52	73
Cn1ccc(/C=N/N=C2/NC(=O)CS2)n1	?	0	0	0
Cc1cccc(C)c1NC(=O)c1cc2sccc2n1Cc1ccc(F)cc1	?	0	-	-
Cc1cc(C)c(-c2cc([C@H](C)ON=C[C@@H](C)[C@H](OCc3ccccc3)C(C)C)on2)c(C)c1	-	0	-	-
c1ccc2[nH]c(-c3cnco3)cc2c1	-	-	0	-
SMILES	Lassa entry inh	Marburg entry inh	Cycloheximide cs	Shiga inhibitor
CCOC(=O)CN1C(=O)[C@]2(OCCC=C[C@@H]2C)c2cc(OC)ccc21	-	0	-	-
CCN(CC)S(=O)(=O)c1ccc(C(=O)NC2=NCCS2)cc1	0	0	0	0
Oc1c(N=Nc2ccccc2)sc2ccccc12	-	-	39.8	60.6
COc1cccc2c3c(c(=O)[nH]c12)CCC(C)(C)O3	0	0	13	0
CCc1ccc(O)c(N=Cc2cccc(C)c2O)c1	0	0	27	0
O=C(O)c1ccc(N2C(=O)c3cccc(Oc4ccc(Cl)cc4)c3C2=O)cc1	0	0	0	0
CC(=O)O/N=C(\N)c1ccc(-c2csnn2)cc1	0	?	33.8	64.7
Cc1cccc(CNC(=O)CN2C(=O)C3CCCCN3c3ccc(C(=O)N4CCCC4)cc32)c1 (centres undefined)	0	-	-	-
Cc1ccc2oc(=O)n(CCCOc3ccccc3)c2c1	0	0	35	104
COc1ccc([N+](=O)[O-])cc1NC(=O)C(C)N(C)Cc1ccc(Br)cc1 (centres undefined)	0	0	0	0
CCC(O)c1nc2ccccc2n1CCc1ccccc1 (centres undefined)	0	0	0	0
CCOC(=O)/C(C#N)=C/c1cn(CCOc2ccc(OC)cc2)c2ccccc12	0	?	0	0
CCn1nnc(NC(=O)c2cccnc2)n1	0	?	0	0
O=C(CCn1c(=O)oc2ccccc21)N1CCCCCC1	0	0	0	0
COc1ccc(CC(NC(=O)c2ccccc2)C(=O)NCC(=O)O)cc1 (centres undefined)	-	-	0	0
CSc1ccc(S(=O)(=O)NCC(=O)OCC(=O)N2CCCC2=O)cc1[N+](=O)[O-]	0	?	-	-
COc1cccc(CNC(=O)c2ccc(NC(=O)C3=CSCCO3)cc2)c1	-	-	22	116
CCOC(=O)c1c(C)[nH]c(C(=O)OCC(=O)Nc2sccc2C(N)=O)c1C	?	2.2µM	-	-
N#C/C(=C/c1cn(-c2ccccc2)nc1-c1cccc(S(=O)(=O)N2CCOCC2)c1)C(=O)NCc1ccco1	0	0	0	0
COc1cccc(OC)c1C(=O)n1nc(C)cc1C	0	0	0	0
CCc1ccc(NC(=O)C2CCCN2S(=O)(=O)c2ccc3c(c2)CCCC(=O)N3)cc1 (centres undefined)	0	-	-	-
COc1cc(CNCCO)ccc1OCCc1ccccc1	0	?	13	0
COc1ccc(-c2cc(=Nc3ccc(C(=O)O)cc3)c3cc(C)ccc3o2)cc1	?	?	63	161
